According to PubChem BioAssay (NCI):
About 83,000 compounds went through this panel and 20% of them were active in at least one assay; those are over-represented in the sample as a whole.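 A percent growth of 40 corresponds to 60% growth inhibition; 0 means no net growth; -100 means all cells died. Active threshold: below 10.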 Calls of active or inactive are those of the source.

Columns and labels:
Experiment in all cases: NCI-60 one-dose screen, 48 h (100 = growth as untreated, 0 = no growth, -100 = all killed)
[1] = system: NCI-H460 lung; conditions: 10 µM unless noted
[2] = system: HOP-92 NSCLC; conditions: 10 µM unless noted
[3] = system: MDA-MB-231 breast; conditions: 10 µM unless noted
[4] = system: RXF 393 renal; conditions: 10 µM unless noted
[5] = system: SNB-75 CNS; conditions: 10 µM unless noted
[6] = system: SNB-19 CNS; conditions: 10 µM unless noted
[7] = system: SK-MEL-5 melanoma; conditions: 10 µM unless noted
[8] = system: UO-31 renal; conditions: 10 µM unless noted
[9] = system: CAKI-1 renal; conditions: 10 µM unless noted
[10] = system: MOLT-4 leukemia; conditions: 10 µM
[11] = system: SR leukemia; conditions: 10 µM
[12] = system: SK-OV-3 ovarian; conditions: 10 µM unless noted
[13] = system: T-47D breast; conditions: 10 µM unless noted
[14] = system: MDA-MB-435 melanoma; conditions: 10 µM unless noted
[15] = system: SW-620 colon; conditions: 10 µM unless noted
[16] = system: HCT-116 colon; conditions: 10 µM unless noted
[17] = system: HCC-2998 colon; conditions: 10 µM unless noted
[18] = system: KM12 colon; conditions: 10 µM unless noted
[19] = system: LOX IMVI melanoma; conditions: 10 µM unless noted
[20] = system: OVCAR-4 ovarian; conditions: 10 µM unless noted

Measured: growth

O=C(CCc1ccco1)NC1CCN(CC2(c3ccc(Cl)cc3)CCC2)CC1
active: [1] 3.79% | [2] -21.9% | [3] -6.18% | [7] -9.97% | [9] 5.62% | [10] -11.7% | [11] -24.6% | [14] 4.28% | [16] 7.86% | [18] 1.4%
inactive: [4] 28.4% | [5] 16% | [6] 15% | [8] 10.7% | [12] 13.8% | [13] 15.4% | [15] 14.7% | [17] 11.4%

COc1c(O)c2c3c(c1OC)-c1ccccc1CC3N(C)CC2 (stereo unspecified)
inactive: [1] 110% | [2] 110% | [3] 96.3% | [4] 133% | [5] 82.4% | [6] 102% | [7] 108% | [19] 99.3% | [8] 89.9% | [9] 94.3% | [10] 83.6% | [11] 75.1% | [20] 120% | [12] 94.2% | [13] 100% | [14] 104% | [15] 117% | [16] 95.7% | [17] 111% | [18] 100%

CC12CCC(=O)C=C1C(O)CC1C2CCC2(C)C(O)CCC12 (stereo unspecified)
inactive: [1] 102% | [2] 103% | [3] 114% | [4] 113% | [5] 94.5% | [6] 101% | [7] 98.6% | [19] 97.2% | [8] 87.1% | [9] 102% | [10] 96.5% | [11] 106% | [20] 104% | [12] 115% | [13] 112% | [14] 112% | [15] 109% | [16] 99% | [17] 101% | [18] 98.8%

Clc1ccc(SSC(Cl)(Cl)Cl)cc1
inactive: [1] 101% | [2] 84.8% | [3] 116% | [4] 112% | [5] 106% | [6] 121% | [7] 110% | [19] 103% | [8] 99.9% | [9] 119% | [10] 99.7% | [11] 107% | [20] 108% | [12] 115% | [13] 114% | [14] 105% | [15] 97.6% | [17] 110% | [18] 108%

CC1([N+](=O)[O-])COP(=O)(Nc2ccc(F)cc2)OC1 (stereo unspecified)
inactive: [1] 106% | [2] 118% | [3] 118% | [4] 100% | [5] 95.6% | [6] 107% | [7] 98.2% | [19] 84.2% | [8] 73.9% | [9] 107% | [10] 83% | [11] 84.2% | [20] 113% | [12] 101% | [14] 110% | [15] 102% | [16] 99.4% | [17] 99.5% | [18] 95.8%

NC(=O)C(Cl)Cl
inactive: [1] 100% | [3] 111% | [5] 96.4% | [6] 99.2% | [8] 94.6% | [9] 98.1% | [10] 109% | [11] 99.5% | [20] 105% | [12] 109% | [13] 103% | [14] 103% | [15] 113% | [16] 107% | [17] 120% | [18] 110%

CCC[CH2][Sn]([CH2]CCC)([CH2]CCC)[O]C(=O)c1ccc(Cl)cc1Cl
active: [1] -78% | [2] -84.6% | [3] -88.2% | [4] -88.5% | [5] -93.2% | [7] -96.1% | [19] -70.3% | [8] -86.9% | [9] -92.6% | [10] -16.6% | [11] 3.12% | [20] -67.7% | [12] -96% | [13] -58.3% | [14] -85.4% | [15] -71.7% | [16] -87.6% | [17] -90.9% | [18] -92.4%

CC12CC[C@H](O)C=C1/C(=N/O)CC1C2CCC2(C)C1CC[C@@H]2O (stereo partly specified)
inactive: [3] 108% | [4] 104% | [6] 104% | [7] 103% | [19] 94.3% | [8] 66.2% | [9] 84% | [12] 95% | [13] 77.6% | [14] 90.7% | [16] 93.3% | [17] 99.3%

COc1cc(C2CC(=O)Nc3nc(N)[se]c32)c(OC)c2c1OCO2 (stereo unspecified)
inactive: [1] 23.9% | [2] 105% | [3] 96.3% | [5] 101% | [6] 51.9% | [19] 104% | [8] 86.8% | [9] 89.8% | [10] 117% | [11] 107% | [20] 96.3% | [12] 78.3% | [13] 89% | [14] 99% | [15] 110% | [16] 65.7% | [17] 121% | [18] 70.3%
